Only some compounds are listed: those with a hit (about 28% of all), similar ones and a draw of the others.
CYP2C19 inhib: human CYP2C19 inhibition | inhibition, % at 5 µM | CYP2C19 Supersomes, luciferin-H EGE luminescence, 30 min | actives 21% (n = 96,000) | P33261;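 active = CYP2C19 inhibition above a set limit at 5 µM in the primary screen, cut at about 50% in these data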;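 note: plate controls were negative control wells for no effect and 2.5 mM tranylcypromine positive control for full effect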
CYP2C9 inhib: blocks human cytochrome P450 2C9; P11712; CYP2C9 Supersomes, luciferin-H conversion, luminescence; inhibition, % at 5 µM; actives 20% (n = 96,000);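 active = blocking of liver enzyme CYP2C9 beyond about 50% at 5 µM, limit read from the data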
PLK1 PBD inh: blocks phosphopeptide binding to human Plk1 polo box domain; Plk1 PBD phosphopeptide binding, fluorescence polarization; AID 693; inhibition, %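 (tested at about 20 µM)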; actives 0.13% (n = 97,000); P53350; in the data active = inhibition above about 34%, passing the limit was not always enough
Target sequence (P53350 whole entry, looked up, the tested form may be a part): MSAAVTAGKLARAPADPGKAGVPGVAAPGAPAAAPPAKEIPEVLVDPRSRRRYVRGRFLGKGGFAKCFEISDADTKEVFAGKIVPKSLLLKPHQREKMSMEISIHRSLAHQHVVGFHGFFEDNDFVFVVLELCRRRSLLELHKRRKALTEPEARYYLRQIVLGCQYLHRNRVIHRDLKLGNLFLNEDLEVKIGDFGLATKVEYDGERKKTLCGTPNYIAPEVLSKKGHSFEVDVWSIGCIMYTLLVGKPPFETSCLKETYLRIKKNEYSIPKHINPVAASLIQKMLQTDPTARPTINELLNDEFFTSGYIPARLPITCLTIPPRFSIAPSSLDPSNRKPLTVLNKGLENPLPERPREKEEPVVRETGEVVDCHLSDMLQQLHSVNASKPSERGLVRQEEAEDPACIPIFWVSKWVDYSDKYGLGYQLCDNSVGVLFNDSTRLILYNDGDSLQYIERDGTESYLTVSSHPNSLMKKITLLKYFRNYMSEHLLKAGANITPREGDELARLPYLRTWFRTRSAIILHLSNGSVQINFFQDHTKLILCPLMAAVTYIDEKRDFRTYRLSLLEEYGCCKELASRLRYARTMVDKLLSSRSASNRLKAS
CYP2C9 activ: activators of human CYP2C9; P11712; recombinant CYP2C9, luciferin-H conversion, luminescence; hits give high values; factor 1 = untreated enzyme, 0 = blocked; activation factor at 5 µM; actives 1.4% (n = 96,000);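 active = activation factor of 2 or more for CYP2C9 at a 5 µM dose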;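 note: 0 = sulfaphenazole-blocked wells and 1 = vehicle-only wells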
CYP2C19 act: cytochrome P450 2C19 (human) activation. P33261. recombinant CYP2C19, luciferin-H EGE luminescence; hits give high values; 0 = fully inhibited enzyme, 1 = untreated enzyme. activation factor at 5 µM. 96,000 tested, under 10 active. AID 1025;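 active = activation factor of at least 2 at 5 µM in the primary screen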;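 note: 0 = wells with 2.5 mM tranylcypromine and 1 = vehicle-only wells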
PLK1 kinase inh: inhibitors of human PLK1 kinase; inhibition, % at 10 µM; AID 619; recombinant PLK1 kinase, TR-FRET peptide phosphorylation; P53350; actives 0.53% (n = 97,000);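 active = inhibition of 50% or more in the single-concentration screen; inactive = inhibition below 50%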;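 note: 0% = DMSO max control and 100% = H-89 dihydrochloride min control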
Active calls of the source: *; . = no result shown.

SMILES	CYP2C19 inhib	CYP2C9 inhib	PLK1 PBD inh	CYP2C9 activ	CYP2C19 act	PLK1 kinase inh
CC(=O)Nc1ccc(S(=O)(=O)NCc2ccc(C(=O)NCc3ccc(Cl)cc3)cc2)cc1	-8.4	38.2	-5.0	0.6	1.1	0.0
CN(C)c1cc[n+](Cc2c(Cl)cccc2Cl)cc1	.	.	-0.5	.	.	-6.8
CCSc1nnc(NC(=O)c2cccc3ccccc23)s1	3.3	14.7	5.6	0.9	1	-23.0
CCC(=O)Nc1cccc(NC(=O)CSc2nnc(C(C)C)n2CC)c1	4.3	-1.1	-19.7	1	1	-18.6
COCCn1nnnc1C(c1ccc(OC)cc1OC)N1CCN(c2ccccc2F)CC1 (configuration not stated)	30.1	19.4	-5.5	0.8	0.7	-3.5
CCOC(=O)c1cccnc1SCC(=O)NCc1ccccc1	97.7*	91.5*	15.9	0.1	0	-8.1
COc1ccc(Cc2nc(-c3ccc(-n4cccc4)cc3)no2)cc1OC	-9.2	14.4	.	0.9	1.1	.
O=C(COc1ccccc1Cl)NCCCN1CCOCC1	56.7*	3.2	12.0	1	0.4	-15.5
CC(=O)Nc1ccc(Oc2nc(C)cc(C)n2)cc1	7.6	3.3	0.7	1	0.9	-10.3
CCCCc1ccc(NC(=O)CSC2=C(C#N)C(c3ccco3)C3=C(CCCC3=O)N2)cc1 (configuration not stated)	75.5*	91.8*	.	0.1	0.2	.
CCOC(=O)c1c(C)[nH]c(C)c1C(=O)CSc1ncccn1	58.9*	47.4	12.2	0.5	0.4	-10.2
Cc1cc(=O)oc(C)c1C(=O)NCCN1CCOCC1	15.5	2.2	-10.0	1	0.8	-20.4
COc1ccc(C2SCCN2S(=O)(=O)c2ccc(NC(C)=O)cc2)cc1 (configuration not stated)	54.6*	43.0	14.5	0.6	0.5	-4.5
CN(C)CCCN1C(=O)C(=O)/C(=C(/O)c2ccc3c(c2)OCCO3)C1c1ccco1 (configuration not stated)	-10.9	-3.0	.	1	1.1	.
COc1c(C)cccc1C(=O)Nc1ccc(N2CCOCC2)c(Cl)c1	10.9	-71.2	11.7	1.7	0.9	-8.8
COc1cc(NC(=O)C2CCC(CNc3c(N4CCCCC4)c(=O)c3=O)CC2)cc(OC)c1 (configuration not stated)	57.6*	62.0*	.	0.4	0.4	.
CCOC(=O)c1sc2nc(CC(=O)OC)nc(N3CCN(c4ccccn4)CC3)c2c1C	68.4*	84.8*	-18.7	0.2	0.3	-0.7
CCN(CC(=O)NCc1cccs1)C(=O)c1cc(S(=O)(=O)N2CCOCC2)ccc1C	33.8	19.9	-5.7	0.8	0.7	-11.5
Cn1c(OCc2cccnc2)nc2c1c(=O)n(Cc1ccc(Br)cc1)c(=O)n2C	68.2*	67.9*	.	0.3	0.3	.
Fc1ccccc1N1CCN(C(c2cccs2)c2nnnn2CCc2ccccc2)CC1 (configuration not stated)	69.6*	57.3*	21.4	0.4	0.3	-8.2
CSc1ccc(Cl)c(C(=O)OCC(=O)N2CCOCC2)c1	50.9*	-67.1	-2.0	1.7	0.5	-4.6
CCCCCCCN1N=C(C)C(C(=O)c2ccccc2)C1=O (configuration not stated)	7.8	94.1*	-11.7	0.1	0.9	-18.1
CSc1nsc(SC)c1NC(=O)OCc1ccccc1	89.2*	27.7	-10.0	0.7	0.1	-10.6
C=CCn1c(SCc2csc(C)n2)nc2sc3c(c2c1=O)CCCCC3	45.4	88.3*	-22.2	0.1	0.5	-8.6
CCOC(=O)CCNC(=O)Nc1ccc2nc(C)n(Cc3ccc(Cl)cc3)c(=O)c2c1	48.2	70.8*	-21.8	0.3	0.5	-13.8
SMILES	CYP2C19 inhib	CYP2C9 inhib	PLK1 PBD inh	CYP2C9 activ	CYP2C19 act	PLK1 kinase inh
O=S(=O)(N1CCCCC1)N1CCN(CC(O)COc2ccc3cc(Br)ccc3c2)CC1 (configuration not stated)	-7.9	-1.3	10.5	1	1.1	-0.7
CC1(C)Cc2nc(N3CCOCC3)c(C#N)cc2CO1	11.6	3.5	5.6	1	0.9	-3.4
COC(=O)c1c(-c2cccc3ccccc23)csc1NC(=O)Cc1ccc(OC)c(OC)c1	62.2*	87.3*	-28.1	0.1	0.4	-12.3
O=C(O)Cc1sc(-c2ccccc2)nc1-c1ccccc1	-7.3	41.7	-35.2	0.6	1.1	-11.6
N#CC(=C1CCCC1)c1nc(-c2cc3ccccc3oc2=O)cs1	8.7	32.6	-9.3	0.7	0.9	3.2
CCN1CCN(CCNC(=O)CCCCCn2c(=O)[nH]c3cc(C(=O)OC)ccc3c2=O)CC1	17.0	53.4*	-7.9	0.5	0.8	7.4
Cc1ccc2[nH]c(=O)c(CN(CCO)C(=O)N(C)C)cc2c1	.	.	-6.8	.	.	1.4
CCC(Oc1ccccc1)C(=O)Nc1ccccn1 (configuration not stated)	74.8*	44.4	10.4	0.6	0.3	-5.9
Cc1c(Cl)c([N+](=O)[O-])nn1CC(=O)NC1CCCCC1	21.2	13.3	-6.8	0.9	0.8	-2.3
CCCCSc1nnc(CCCCCNC(=O)OC(C)(C)C)o1	63.7*	64.2*	8.3	0.4	0.4	-4.9
CC(C)Cn1c(C(C)C)nc([N+](=O)[O-])c1Sc1ccc(Cl)cn1	.	.	17.1	.	.	-7.6
O=C(NCN1C(=O)C2C3C=CC(C3)C2C1=O)OC1CCCCC1 (configuration not stated)	25.0	5.5	7.3	0.9	0.8	-2.3
Cc1ccc(-c2c(C)n([O-])c3c([n+]2=O)CCCCC3)o1	19.1	0.5	-18.6	1	0.8	21.9
Cn1c(=O)oc2cc(S(=O)(=O)N3CCCC(C(=O)N4CCc5ccccc5C4)C3)ccc21 (configuration not stated)	91.4*	47.6	2.6	0.5	0.1	3.3
O=c1cc(N2CCN(Cc3ccccc3)CC2)[nH]c(=O)n1Cc1ccc(F)cc1	-2.7	16.4	-2.1	0.8	1	3.1
O=C(NCc1ccc2c(c1)OCO2)c1cccc(Cl)c1	98.5*	35.1	.	0.6	0	.
CCOC(=O)CON1C(=O)c2ccccc2C1=O	6.2	19.4	1.2	0.8	0.9	-9.5
C/C=C(\C)c1nnc(NC(=O)c2ccco2)s1	3.2	12.0	21.1	0.9	1	-14.2
